In PubChem BioAssay AID488835 (Broad Institute, 2010) one finds outcome data, which are given here for 65 compounds.

The structures appear in SMILES notation. In all, about 1,400 compounds went through this assay and about 140 (10%) were called active.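 The calls were made as follows: active = Half-maximal inhibitory dose from the fit at or below ten times the top valid tested dose; inconclusive = Invalid fit, or flat curve showing 30 to 70% inhibition; inactive = the rest.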 These entries were drawn from the full list. Results with a measured potency or affinity are listed apart.

The target of this assay is Lysine-specific demethylase 4C (Homo sapiens) (UniProt Q9H3R0). The assay can be described thus: GASC-1 (JMJD2C) histone demethylase inhibitors, dose response, biochemical, DELFIA europium, cherry-picked samples (AID 488835).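 Also: signal is the H3K9me2 demethylation product detected by a dimethyl-specific antibody.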 The following applies: GST-JMJD2C(1-420), H3K9me3 demethylation; series mostly up to 6 µM.
Lysine-specific demethylase 4C (Homo sapiens), sequence (Q9H3R0 1-420 limits assumed): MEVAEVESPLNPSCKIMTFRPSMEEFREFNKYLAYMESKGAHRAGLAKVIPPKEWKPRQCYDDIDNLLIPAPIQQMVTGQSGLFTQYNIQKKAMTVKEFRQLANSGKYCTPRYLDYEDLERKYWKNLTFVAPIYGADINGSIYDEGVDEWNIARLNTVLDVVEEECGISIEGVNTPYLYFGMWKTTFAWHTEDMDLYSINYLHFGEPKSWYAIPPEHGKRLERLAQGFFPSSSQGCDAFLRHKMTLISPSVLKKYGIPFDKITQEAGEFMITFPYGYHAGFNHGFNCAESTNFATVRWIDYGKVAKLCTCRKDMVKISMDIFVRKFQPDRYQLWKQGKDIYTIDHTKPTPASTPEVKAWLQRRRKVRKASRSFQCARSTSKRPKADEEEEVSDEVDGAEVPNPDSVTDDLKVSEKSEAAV
In the case of `COc1ccc(S(=O)(=O)Nc2ccc3c(c2)C(=O)N([C@H](C)CO)C[C@H](C)[C@H](CN(C)Cc2ccc(C(=O)O)cc2)O3)cc1`, the compound was classed as inactive.
To `Cc1noc(C)c1NC(=O)N(C)C[C@H]1Oc2ccc(NC(=O)Cn3cnnn3)cc2C(=O)N([C@H](C)CO)C[C@@H]1C` belongs “inactive”; to `Oc1cc(O)cc(/C=C/c2ccc(O)c(O)c2)c1`, “inactive”.
As for `CC(=O)OCC1OC(OC2C[C@]3(C)C(CC(O)C4C([C@](C)(CCC=C(C)C)OC5OC(CO)C(O)C(O)C5O)CC[C@]43C)[C@@]3(C)CCC(O)C(C)(C)C23)C(O[C@@H]2OC(C)C(O)C(O)C2O)C(O)C1O` (stereo not given in full), the call was inactive.
As to `N=C1C(c2nc3ccccc3s2)=C(O)CN1Cc1ccccc1`, the compound was classed as inactive.
To `CN(C(=O)c1ccccn1)c1nnc(-c2ccccn2)s1` belongs “inactive”; to `Nc1ccc2oc(-c3ccccn3)nc2c1`, “inactive”.
To `O=C(N/N=C/c1nn(-c2ccccc2)cc1-c1ccccc1)c1ccncc1` belongs “inactive”; to `CCCC(=O)Nc1ccc(C(=O)NCC2CCCO2)cc1` (stereo not given), “inactive”; to `CS(=O)(=O)N(CCc1ccccc1)CC(=O)NCC1CCCO1` (stereo not given), “inactive”.
For `Cc1cc(C)n(-c2nnc(C)n2/N=C/c2ccco2)n1`, the compound was classed as inactive.
As for `O=C(O)c1cc2cc(Cl)ccc2oc1=O`, the entry is “inactive”.
To `O=C(CSc1nc2ccccc2c(=O)n1Cc1ccccc1)NCc1ccco1` belongs “inactive”.
On to `CCOC(=O)Cn1c(=O)cnc2ccccc21`, for which the outcome was inactive.
As for `O=[N+]([O-])c1ccccc1/C=C/C=N/n1c(-c2ccc(Cl)cc2)n[nH]c1=S`, the entry is “inactive”; as for `CC(C)(C)n1ncc2c(=O)n(Cc3ccccc3Br)cnc21`, “inactive”.
As for `CCN(CC)c1ccc(C(=O)OCC(=O)N2CCCC2)cc1`, the entry is “inactive”.
As for `O=C(OCC(=O)N1CCCC1)c1ccc(S(=O)(=O)Nc2ccccc2)cc1`, the entry is “inactive”; as for `C[C@H](CO)N1C[C@H](C)[C@@H](CN(C)C(=O)NC2CCCCC2)Oc2c(NC(=O)c3ccncc3)cccc2C1=O`, “inactive”; as for `CCC(=O)N1c2ccc(S(=O)(=O)CCC(=O)NCCC3=CCCCC3)cc2CC1C` (stereo not given), “inactive”.
On to `Brc1ccc(-c2csc(N3CCc4ccccc4C3)n2)cc1`, for which the result was inactive.
Consider `O=C(N/N=C/c1ccc([N+](=O)[O-])o1)c1cn(-c2ccccc2)nc1-c1ccc(F)cc1`, for which the compound was classed as inactive.
To `COc1ccc(-n2c(C)cc(/C=N/Nc3nnc(C)n3N)c2C)cc1` belongs “inactive”; to `Cc1cccc(C)c1NC(=S)NN(Cc1ccccc1)c1ccccc1`, “inactive”.
As for `CCN(CC)CCCOc1ccc(C)cc1Br`, the entry is “inactive”; as for `O=C(C1CCC1)N(CCc1ccccc1)Cc1nc2ccccc2c(=O)[nH]1`, “inactive”.
To `COc1ccc(NC(=S)N2CCC(C(=O)N3CCCCCC3)CC2)cc1` belongs “inactive”; to `O=C(Nc1ccc(Cl)cc1)N1CCN(c2ccccc2)CC1`, “inactive”.
Regarding `COc1ccc(C(C(C(=O)c2ccco2)N2CCOCC2)N2CCOCC2)cc1` (stereo not given), the outcome was inactive.
To `CCN1C(=O)C(C(=O)Nc2ccc(OC)cc2)C2CC1(C)Oc1ccccc12` (stereo not given) belongs “inactive”; to `COc1ccc(CC(=O)Nc2ccc(S(=O)(=O)N(C)C)cc2)cc1OC`, “inactive”.
To `Cc1onc(-c2c(F)cccc2Cl)c1C(=O)N1CCN(S(C)(=O)=O)CC1` belongs “inactive”; to `N/C(=N\OC(=O)COc1cc(Cl)c(Cl)cc1Cl)c1ccncc1`, “inactive”; to `C=CCNC(=S)Nc1ccc(N2CCOCC2)c(S(=O)(=O)Nc2ccccc2Cl)c1`, “inactive”.
As for `CN(C)S(=O)(=O)c1cccc(NC(=S)NCc2ccc3c(c2)OCO3)c1`, the entry is “inactive”; as for `O=C(NCc1cccc(F)c1)C1CCN(S(=O)(=O)Cc2ccccc2)CC1`, “inactive”.
On to `COc1ccc(S(=O)(=O)N2CCC(C(=O)N3CCc4ccccc4C3)CC2)cc1`, for which the outcome was inactive.
To `COc1ccc(C2CC(=O)C=C(NNS(=O)(=O)c3ccc(C)cc3)C2)cc1` (stereo not given) belongs “inactive”; to `COCCn1nnnc1C(C(C)C)N1CCCC(C)C1` (stereo not given), “inactive”; to `COc1ccc(NS(=O)(=O)c2cccc(C(=O)OCC(=O)Nc3cc(C)on3)c2)cc1`, “inactive”.
To `CCc1ccc(S(=O)(=O)Nc2nnc(N)s2)cc1` belongs “inactive”; to `O=C(NCCNc1ccc([N+](=O)[O-])cc1C(F)(F)F)c1ccccc1`, “inactive”; to `COC(=O)COc1ccc(S(=O)(=O)N2CCOCC2)cc1C`, “inactive”.
On to `COc1ccccc1C(c1nnnn1Cc1ccccc1)N1CCN(C2CCCC2)CC1` (stereo not given), for which the outcome was inactive.
As for `C/C=C(\C)c1nnc(NC(=O)C(C)C)s1`, the entry is “inactive”.
As for `CCOC(=O)N1CCN(C(=S)NC(=O)c2ccc(F)cc2)CC1`, the entry is “inactive”; as for `COc1ccc(-c2nn(-c3ccccc3)cc2CNC(C)Cn2cncn2)c(F)c1` (stereo not given), “inactive”.
For `CCOc1ccc(N2CC(C(=O)Nc3nnc(Cc4ccc(OC)cc4)s3)CC2=O)cc1` (stereo not given), the compound was called inactive.
To `CCCCN1CC[C@H]2C=CC[C@@H](C(=O)Nc3ccc(OC)cc3)[C@H]2C1=O` belongs “inactive”.
As for `O=S(=O)(Nc1ccccc1)c1ccc(NS(=O)(=O)c2c(F)cccc2F)cc1`, the entry is “inactive”; as for `C[C@H](CO)N1C[C@H](C)[C@@H](CN(C)C(=O)Nc2ccc(C(F)(F)F)cc2)Oc2c(NC(=O)Nc3ccc4c(c3)OCO4)cccc2C1=O`, “inactive”; as for `COc1cc(/C=N/Nc2ccccc2)ccc1OC(=O)c1cccs1`, “inactive”.
To `COc1cc(/C=N/N2C(=O)C3C4c5ccccc5C(c5ccccc54)C3C2=O)ccc1O` (stereo not given) belongs “inactive”; to `COc1ccc(/C=N/Nc2ncnc(Cl)c2N)cc1OC`, “inactive”; to `O=C(O)CCCC(=O)Nc1ccc(C(=O)NCc2cccnc2)cc1`, “inactive”.
Take `N#CCN1CCC(c2cc(-c3ccco3)n[nH]2)CC1`: the compound was classed as inactive.
As for `CS(=O)(=O)N(CC(=O)O)c1cc(Cl)cc(Cl)c1`, the entry is “inactive”; as for `COc1ccc(N2CCN(C(=O)CSc3nnc(-c4ccco4)n3C)CC2)cc1`, “inactive”.
As to `C[C@H](CO)N1C[C@H](C)[C@@H](CN(C)C(=O)Nc2ccccc2)Oc2c(NC(=O)c3ccncc3)cccc2C1=O`, the compound was classed as inactive.
To `Cc1cccc2sc(NNC(=O)c3cc(=O)c4ccccc4o3)nc12` belongs “inactive”.
To `CN1N=C(C(F)(F)F)CC1=O` belongs “inactive”; to `CSC1=NCCN1C(=O)c1cccc(C(F)(F)F)c1`, “inactive”.
To `Cc1ccc(Nc2c(-c3ccccn3)nc3cc(C)ccn23)cc1` belongs “inactive”.
For the compound `Cn1c(=O)c(-c2ccccc2)nn2c3ccccc3nc12`, the outcome was inactive.
To `CCOC(=O)N1CCC2(CC1)C(C#N)=C(N)OC1=C2C(=O)CC(C)(C)C1` belongs “inactive”.
